Source: PubChem BioAssay
Tau FP inhib – blocks human tau fibril formation measured by polarization. P10636. K18 P301L tau heparin fibrillization, Alexa594 FP, 6 h. Potency, µM (doses to about 57.7 µM), hits mostly inhibitors. actives 0.39% (n = 280,000). AID 1468; note: nearly all actives have a fitted effect of over 55% in size
Target sequence (P10636 561-689 P618L limits assumed): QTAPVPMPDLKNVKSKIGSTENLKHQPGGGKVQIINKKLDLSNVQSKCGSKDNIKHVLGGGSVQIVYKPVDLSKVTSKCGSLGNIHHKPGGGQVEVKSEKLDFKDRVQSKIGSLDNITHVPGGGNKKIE
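Steps: dispense K18 P301L tau (15 uM plus 0.24 uM Alexa 594 tracer, final) in pH 7 sodium acetate; add compound; add heparin (20 uM final); incubate 6 hr, 37 C; add ThT (30 uM final); after 1 hr ambient, read FP.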
Tau ThT inhib – tau fibrillization inhibition (ThT binding). P10636. recombinant tau K18 P301L, heparin-induced fibrillization, ThT fluorescence. Potency, µM (highest dose often 57.4 µM), usual class: inhibitors. actives 2.1% (n = 270,000); note: nearly all actives have a fitted effect of over 55% in size
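ThT emission at 510 nm, taken 1 hr after adding 30 uM dye, quantifies aggregates formed when 20 uM heparin acts on human tau K18 P301L for 6 hr at 37 C.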
Coupling enz – counter-screen for Giardia aldolase inhibitors: coupling enzyme system; coupling enzyme system counterscreen, AmpLite Red fluorescence; activity change, negative = inhibition, % at 58.2 µM, hits read low; actives 0.67% (n = 290,000); in the data active = activity change below about -30%
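Activity here indicates interference with the coupling reaction, not aldolase inhibition. Compounds at 57.5 uM final met coupling enzymes for 10 min at RT; substrate and AmpLite Red detection followed, with a 525/598 nm fluorescence read after 20 min.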
Sfp PPTase inh – Sfp phosphopantetheinyl transferase inhibition | Biochemical Sfp PPTase activity, qHTS | Potency, µM, actives largely listed as inhibitors | Q9F4F7 | actives 3.5% (n = 310,000) | AID 1490;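 note: the enzyme is Sfp with the accession as filed and its product quenches rhodamine fluorescence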
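Reaction rates are the 30-min fluorescence difference (ex 525, em 598 nm) in wells containing 15 nM Sfp, 5 uM rhodamine-CoA and 12.5 uM BHQ-2-YbbR at pH 7.6 with 10 mM MgCl2.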
Tau fluor cs – counter-screen for tau fibril formation inhibitors. tau K18 P301L Alexa594 fluorescence, heparin fibrillization. Potency, µM (series often up to 57.7 µM). actives 0.93% (n = 280,000). AID 1463; note: nearly all actives have a fitted effect of over 55% in size
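Human tau K18 P301L (15 uM unlabeled, 0.24 uM Alexa 594-labeled) in 100 mM sodium acetate pH 7 with 20 uM heparin, 6 hr at 37 C. ThT 30 uM added, 1 hr ambient; Alexa 594 FP and total fluorescence read at 555/632 nm.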
G9a block – blocks human histone lysine methyltransferase G9a; Q96KQ7; G9a H3K9 monomethylation, AlphaScreen, 2 h; Potency, µM (titrated, usually from 102 µM), most hits filed as inhibitors; actives 8.8% (n = 350,000); note: nearly all actives have a fitted effect of over 75% in size
Target sequence (Q96KQ7 913-1193 limits assumed): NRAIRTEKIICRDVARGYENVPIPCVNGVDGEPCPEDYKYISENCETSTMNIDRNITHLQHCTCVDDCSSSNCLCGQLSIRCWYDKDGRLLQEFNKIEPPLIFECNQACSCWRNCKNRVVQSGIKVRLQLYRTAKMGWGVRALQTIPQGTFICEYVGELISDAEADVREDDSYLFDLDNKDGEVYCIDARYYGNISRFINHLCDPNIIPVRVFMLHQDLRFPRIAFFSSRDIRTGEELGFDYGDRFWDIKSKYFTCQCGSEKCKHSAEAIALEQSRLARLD
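AlphaScreen detection with an anti-monomethyl H3K9 antibody quantified product after a 2 h room-temperature reaction containing 500 nM biotinylated H3K9 peptide, 20 µM SAM and 20 nM enzyme, which had been preincubated 15 min with compound.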
Of the large screens only hits and unclear results are named; the others gave an inactive call. In the library only some 11% were active in any assay of this set; here they are far more common. Unless noted, calls come from the whole dose curve; as a rule, active = well fitted curve in the direction sought with a large enough effect; inconclusive = small, poorly fitted or top-dose-only effect, or another doubt; inactive = no such curve, though single readings can be large; an effect the other way counts as inactive or inconclusive.

CC(C)N1CCN(Cc2ccc(OC3CCCC3)cc2)CC1CCO (centres undefined)	none (no result: Tau FP inhib, Tau ThT inhib, Tau fluor cs)
O=C1C(Cl)=C(NCCN2CCOCC2)C(=O)c2ccccc21	G9a block inconclusive (no result: Tau FP inhib, Tau ThT inhib, Tau fluor cs)
COc1ccccc1CNC(=O)/C=C/c1ccc(Br)o1	Tau ThT inhib inconclusive, Sfp PPTase inh 10µM, G9a block 28µM
Cc1ccc(S(=O)(=O)/N=C2/C=C(Sc3ncn[nH]3)C(=O)c3ccccc32)c(C)c1	Tau FP inhib 28µM, Tau ThT inhib 10µM, Coupling enz -63, Sfp PPTase inh 3.5µM, Tau fluor cs inconclusive, G9a block 0.89µM
CCOC(=O)c1cc2oc(C)cc2n1CC(=O)OC1CCCCC1	Sfp PPTase inh 79µM, G9a block inconclusive
Cc1ccc(C2CC(=O)Oc3ccc(O)cc32)cc1 (centres undefined)	Sfp PPTase inh inconclusive, G9a block 11µM
CC(=O)Nc1ccc(S(=O)(=O)NCCc2cn3nc(C)c(C)nc3n2)cc1	G9a block 8.9µM (no result: Tau FP inhib, Tau ThT inhib, Tau fluor cs)
Cc1[nH]c2ccccc2c1NC(=O)CN1CCN(C(=O)c2ccco2)CC1	Sfp PPTase inh 45µM
Cc1n[nH]c(=S)n1/N=C/c1ccc(-c2ccccc2[N+](=O)[O-])o1	Tau ThT inhib inconclusive, Sfp PPTase inh 8.9µM, G9a block inconclusive
O=C(Nc1ccc(F)c(Cl)c1)C1CCN(S(=O)(=O)c2ccc3c(c2)CCCN3C(=O)C2CCC2)CC1	Tau FP inhib inconclusive, Tau fluor cs inconclusive (no result: Coupling enz, Sfp PPTase inh)
CC1(C)CN(O)CCN1O	G9a block 20µM
CCC(=O)c1ccc2c(c1)N(CCCN1CCN(CCO)CC1)c1ccccc1S2	Sfp PPTase inh 79.4µM, G9a block inconclusive (no result: Tau FP inhib, Tau ThT inhib, Coupling enz, Tau fluor cs)
OCCNCCCCOc1cccc(Br)c1	none
Cc1ccc(Cl)cc1NC(=O)C(C)n1nnc2sc3c(c2c1=O)CCCC3 (centres undefined)	none (no result: Coupling enz, Sfp PPTase inh)
Cc1ccc2c(c1)C(c1ccccc1)N(C(=O)c1c(F)cccc1Cl)CC(=O)N2 (centres undefined)	none (no result: Tau FP inhib, Tau ThT inhib, Tau fluor cs)
Cc1nnc(N/N=C\c2ccc(-c3ccccc3[N+](=O)[O-])o2)n1N	Tau FP inhib inconclusive, Tau ThT inhib 10µM, Coupling enz -65, Sfp PPTase inh 18µM, Tau fluor cs inconclusive, G9a block 6.3µM
O=C(COc1ccccc1Cl)Nc1nnc(S(=O)(=O)N2CCCC2)s1	Tau ThT inhib inconclusive, Tau fluor cs inconclusive, G9a block inconclusive
O=C(COc1ccccc1)Nc1nnc(S(=O)(=O)N2CCCC2)s1	Tau ThT inhib inconclusive, G9a block 8.9µM
COc1ccc(C(=O)CCN2CCCCCC2)cc1	Tau FP inhib inconclusive, Tau ThT inhib inconclusive, Sfp PPTase inh inconclusive, G9a block 8.9µM
CC[n+]1ccccc1/C=C/c1ccc(N(C)C)cc1	Tau ThT inhib 14.1µM, G9a block 28.2µM
CN(C)c1ccc(NC(=O)c2ccc(N3CCOCC3)nc2)cc1	Sfp PPTase inh inconclusive, G9a block 7.9µM (no result: Tau FP inhib, Tau ThT inhib, Coupling enz, Tau fluor cs)
COc1cc(CNc2cccc3[nH]c(C(F)(F)F)nc23)cc(OC)c1	G9a block 40µM (no result: Tau FP inhib, Tau ThT inhib, Tau fluor cs)
COc1ccc(CN2CCN(c3ccccc3OC)CC2)c(OC)c1	none (no result: Tau FP inhib, Tau ThT inhib, Tau fluor cs)
COC(=O)CCC(=O)OC1(C)C(=O)C=C2C=C(C3CC3)N(CCc3ccccn3)C=C2C1=O (centres undefined)	Tau ThT inhib inconclusive, Coupling enz -49
Cc1cc(Nc2ccc(C)c(C)c2)n2cnnc2n1	Tau FP inhib inconclusive (no result: Coupling enz, Sfp PPTase inh)
CCOC(=O)c1c(NC(=O)C(C)Sc2cn(CCNC(=O)c3ccc(OC)cc3)c3ccccc23)sc2c1CCC2 (centres undefined)	G9a block inconclusive (no result: Coupling enz, Sfp PPTase inh)
COc1ccc(C2C=C(c3ccc(F)cc3)NC(=S)N2)cc1OC (centres undefined)	G9a block 45µM
COc1cc(CNc2ccc3c(c2)ncn3C(C)C)cc(OC)c1OC	Tau ThT inhib inconclusive, G9a block inconclusive (no result: Coupling enz, Sfp PPTase inh)
CCOc1ccc(CN2CCNC(=O)C2CC(=O)NCCC2=CCCCC2)cc1 (centres undefined)	none
